Hits are enriched below; roughly 9.4% of the tested compounds scored in any of these assays.
ELG1 genotox – induces genotoxicity in HEK293T cells with luciferase-tagged ELG1. actives 1.3% (n = 330,000). HEK293T ELG1-luciferase reporter, luminescence, 16 h. Potency, µM (top dose mostly 46 µM), for inactives: at the top dose activity change, positive = activation, most hits filed as activators. AID 504466; further: % of control where 0% means no effect; nearly all actives have a fitted effect of over 60% in size
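Reporter readout depends on ELG1 protein level, which increases with genetic stress. After 16 hr compound exposure at 37 °C, luciferase activity was quantified using ONE-Glo.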
Rab9 promoter act – Rab9 promoter activation; Huh7 Rab9 promoter-luciferase reporter, luminescence, 24 h; Potency, µM (doses to about 9.22 µM), without a hit: top-dose activation, negative = inhibition, most hits filed as activators; actives 2.8% (n = 320,000); further: % of control where 0% means no effect; nearly all actives have a fitted effect of over 60% in size
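Using Huh7 cells stably transfected with Rab9 promoter–luciferase, compounds were incubated 24 h at 37 °C, 5% CO2; luciferase luminescence was read 10 min after reagent addition.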
ELG1 repair inh – inhibitors of ELG1-dependent DNA repair in HEK293T cells | HEK293T ELG1-luciferase reporter, luminescence, 16 h; DNA damage induced by 5-fluorouridine | Potency, µM (highest dose often 46.1 µM), inactives show top-dose activity change, negative = inhibition, most hits filed as inhibitors | actives 2.3% (n = 330,000); further: on the % scale 0 is the no-effect control and ±100 the full control effect; nearly all actives have a fitted effect of over 55% in size
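Reporter activity after DNA damage by 5-fluorouridine is monitored. Compound-treated cells incubate 16 hr at 37 °C, then ONE-Glo is added for 30 min before luminescence reading.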
NPC1 promoter act – activates the NPC1 promoter; Huh7 NPC1 promoter luciferase reporter, 24 h; Potency, µM (series often up to 9.22 µM), for inactives: at the top dose activation, usual class: activators; actives 2.4% (n = 320,000); AID 485313; further: % of control where 0% means no effect; nearly all actives have a fitted effect of over 60% in size
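Luciferase expression driven by the NPC1 promoter was measured in stably transfected Huh7 cells after a 24 h compound incubation, using a luciferase reagent and a luminescence read.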
SMN2 splice enh – SMN2 splice variant enhancement; HEK293 SMN2-luciferase splicing reporter, luminescence, 30-36 h; Potency, µM (doses to about 46.1 µM), for inactives: at the top dose activity change, positive = activation, most hits filed as activators; AID 1458; actives 2.8% (n = 210,000); further: % of control where 0% means no effect; nearly all actives have a fitted effect of over 55% in size
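qHTS luciferase splicing reporter: luminescence rises when SMN2 exon 7 is included in transfected HEK293 cells. Compound exposure lasted 30-36 h at 37C, with 4.5 mM final sodium butyrate as control, followed by a ONE-Glo read.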
FLuc modulator – inhibits or activates purified firefly luciferase, miR-21 counter-screen; P08659; purified FLuc, Km substrates, luminescence inhibition; Potency, µM (highest dose often 57.5 µM), for inactives: top-dose activity change, negative = inhibition, most hits filed as inhibitors; actives 6.9% (n = 360,000); AID 588342;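 further: plate controls were vehicle for no effect and reference inhibitor for full effect; nearly all actives have a fitted effect of over 55% in size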
Target sequence (P08659 whole entry, looked up): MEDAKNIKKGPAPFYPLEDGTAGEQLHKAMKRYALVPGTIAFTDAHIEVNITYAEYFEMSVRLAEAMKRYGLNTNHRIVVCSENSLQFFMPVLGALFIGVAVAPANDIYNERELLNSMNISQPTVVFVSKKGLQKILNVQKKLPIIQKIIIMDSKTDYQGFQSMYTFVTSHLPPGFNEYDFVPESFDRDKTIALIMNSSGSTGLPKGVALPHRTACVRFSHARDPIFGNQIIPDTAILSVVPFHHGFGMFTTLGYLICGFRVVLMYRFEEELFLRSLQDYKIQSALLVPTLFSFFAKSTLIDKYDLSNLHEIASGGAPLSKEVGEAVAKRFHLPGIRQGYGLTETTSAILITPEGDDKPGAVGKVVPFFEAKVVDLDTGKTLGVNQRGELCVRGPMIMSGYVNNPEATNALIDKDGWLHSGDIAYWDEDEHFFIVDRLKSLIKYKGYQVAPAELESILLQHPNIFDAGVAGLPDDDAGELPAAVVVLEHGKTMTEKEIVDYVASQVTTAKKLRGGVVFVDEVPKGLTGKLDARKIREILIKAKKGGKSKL
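Purified P. pyralis luciferase (10nM final) with 10uM D-luciferin and 10uM ATP (Km levels) in 50mM Tris acetate pH 7.5, 10mM Mg acetate, 0.01% Tween-20, 0.05% BSA; qHTS 6-point titration, ~60 µM downward; luminescence read.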
* hit, by the source's call; ? = inconclusive; · = no result given; [ ] = dose if it differs, or a comment. The call rests on the fitted dose curve; in most records, active means well fitted curve in the direction sought with a large enough effect; inconclusive means small, poorly fitted or top-dose-only effect, or another doubt; inactive means no such curve, though single readings can be large; an effect the other way counts as inactive or inconclusive. Potency means the concentration at half of the fitted maximal effect.

SMILES | ELG1 genotox | Rab9 promoter act | ELG1 repair inh | NPC1 promoter act | SMN2 splice enh | FLuc modulator
CCN(CC)S(=O)(=O)c1cc(NC(=O)c2cc(-c3ccccn3)nc3ccccc23)ccc1C | -17.0% | 2.4% | 8.2µM* | -2.4% | -14.5% | -11.1%
N#CC1=C(S)N(c2ccccc2)C(c2cccs2)NC1=O (configuration not stated) | -2.5% | 2.2% | 2.0% | 6.4% | 24.2% | 5.8%
CCOC(=O)Cc1csc(NC(=O)Nc2ccc(F)cc2)n1 | -10.4% | -1.3% | 7.3µM* | 3.8% | · | 10.7µM*
CC(C)CCN1C(=O)c2ccccc2CC1(C)C(=O)NC1CCC(C)CC1 (configuration not stated) | · | · | · | · | 1.1% | -0.9%
COc1cc(C(=O)N=c2sc3ccccc3n2C)cc(OC)c1OC | 5.1% | ? | ? | 11.5% | -27.0% | ?
Cc1oc2c(C)c3oc(=O)c(CCC(=O)N4CCCCC4)c(C)c3cc2c1C | · | · | · | · | 10.6% | -7.9%
Cc1onc(NC(=O)NC(=O)c2ccccc2F)c1Br | ? | 18.3% | ? | 17.6% | · | ?
CCCCCSc1nnc(-c2ccc(Br)cc2)o1 | · | · | · | · | 0.3% | 12µM*
CN(C)c1nc(OCCNC(=O)COc2ccc(Cl)cc2Cl)nc(N(C)C)n1 | -8.6% | 1.2% | 20.6µM* | 2.9% | -7.9% | -1.8%
COC(=O)C1=C(C(=O)OC)[C@@H]2N(C)c3ccc(OC)cc3[C@@]23C[C@@H](C(=O)OC)N(S(=O)(=O)c2c(C)noc2C)C3=N1 | · | · | · | · | 1.0%[9.22 µM] | ·
COc1ccc(C(=O)C[n+]2cc(-c3ccc(OC)cc3)n3c2CCCC3)cc1 | -14.9% | -4.4% | 7.3µM* | -10.5% | -4.6% | 0.3%
O=C(CSc1nccn1Cc1ccccc1)Nc1nccs1 | ? | 20.1% | ? | 23.4% | ? | ?
CCOc1ccccc1NC(=O)C1CCCN(c2c(CC)c(C)nc3ncnn23)C1 (configuration not stated) | -17.1% | -1.5% | ? | -0.8% | · | 2.3%
CCOc1ccc(C(=O)Nc2cccc3nsnc23)cc1[N+](=O)[O-] | 12.9% | -6.5% | 12.4% | -6.2% | · | -0.5%
COc1ccccc1/C=C1\N=C(C(C)(C)C)OC1=O | 0.2% | -2.0% | 9.0% | -5.9% | · | 16.9µM*
Cc1cn2c(N)c(/C=C3\C=Nc4ccccc43)c(=O)nc2s1 | -6.7% | 27.3% | ? | ? | · | -11.3%
CCOC(=O)c1ccc(NC(=O)CSc2nc3sc(C(=O)O)c(C)c3c(=O)[nH]2)cc1 | 2.9% | ? | 14.4% | -3.1% | -0.7% | 16.9µM*
CCN(CC)C(=O)[C@H]1CC(CC(=O)NCCN2CCOCC2)C(=O)N2CCc3c([nH]c4ccc(OC)cc34)[C@]12C (some centres not stated) | -2.6% | · | ? | · | · | ·
Cc1ccc2sc(-c3ccc(NC(=O)c4cc(-n5cnnc5)ccc4Cl)cc3)nc2c1 | 22.3% | ? | ? | ? | 12.6µM* | 6.01µM*
CCc1ccc(NC(=O)C(=O)NCCOc2ccccc2Cl)cc1 | -0.5% | -4.4% | 8.3% | -3.8% | 3.7% | -1.8%
O=C(c1ccc2c(c1)N(Cc1cccc(Cl)c1)C(=O)c1ccccc1S2(=O)=O)N1CCC(Cc2ccccc2)CC1 | · | · | · | · | · | 3.2%
CCc1cccc(NC(=O)C(CC)n2nc(C)c3sc4ccccc4c3c2=O)c1 (configuration not stated) | · | · | · | · | · | -18.6%
CCn1c2c(c(=O)n3ncc(C(=O)N4CCN(c5ccc(Cl)cc5)CC4)c13)CN(Cc1ccc(OC)cc1)CC2 | · | · | · | · | · | -13.7%
COc1cccc(NC(=O)c2oc3ccccc3c2NC(=O)c2ccc3c(c2)OCO3)c1 | -6.8% | 28.3% | ? | 15.6% | 0.8% | 2.69µM*
CCOC(=O)c1cc(-c2ccc(OC)cc2)n(CCC(=O)Nc2ccccc2OC)c1C | · | · | · | · | · | -8.0%
SMILES | ELG1 genotox | Rab9 promoter act | ELG1 repair inh | NPC1 promoter act | SMN2 splice enh | FLuc modulator
CCN(CC)S(=O)(=O)c1cc(NC(=O)c2n[nH]c(=O)c3ccccc23)ccc1C | -11.8% | ? | ? | 6.1% | -25.7% | 23.9µM*
Cc1c(NC(=O)c2cc(-n3cnnc3)ccc2Cl)cccc1-c1nc2ccccc2s1 | 9.7% | 3.55µM* | ? | ? | 5.62µM* | 0.601µM*
Cc1cc(/C([O-])=C(/C(=S)Nc2ccccc2)[n+]2ccccc2)c(C)n1-c1ccccc1 | 10.3µM* | 21.8% | ? | 16.8% | -0.4% | 12µM*
Cc1ccc(-n2ncc3c(SCc4ccccc4)ncnc32)cc1 | ? | ? | ? | 3.98µM* | 11.2µM* | 10.7µM*
Cc1cccc2nc(-c3cccnc3)c(Nc3ccccc3)n12 | -14.2% | 5.6% | 18.3µM* | -0.9% | -59.0% | -6.5%
Cc1ccc(C(=O)Nc2cccc(C(=O)NCc3ccco3)c2)cc1 | 11.7% | 27.6% | 5.3% | ? | ? | 12µM*
CCNC(=O)[C@H]1O[C@@H](n2cnc3c(N)nc(NCCc4ccc(CCC(=O)O)cc4)nc32)[C@H](O)[C@H]1O | · | · | · | · | -3.5% | ·
COc1cccc2[nH]c3c(N4CCN(Cc5ccc6c(c5)OCO6)CC4)ncnc3c12 | -31.9% | -8.0% | 23.1µM* | -3.3% | · | -10.8%
CC(C)OC(=O)c1cccc(C(=O)Oc2ccc(Br)cc2)n1 | 0.1% | -4.6% | -10.7% | -3.9% | 1.2% | 9.53µM*
O=C(NCCc1ccccc1)NC1CCCCC1 | ? | 0.562µM* | ? | 1.12µM* | 11.2µM* | 10.7µM*
Cc1nc2ccc(NC(=O)NCCCO)cc2s1 | 13.6% | ? | ? | ? | 12.6µM* | 2.3%[2.3 µM]
COC(=O)c1c(NC(=O)c2ccco2)sc(C(=O)Nc2ccc(F)cc2)c1C | ? | 1.58µM* | ? | 1.58µM* | ? | -1.7%
O=C(NCc1ccncc1)C(=O)NCC(c1ccco1)N1CCN(c2ccccc2)CC1 (configuration not stated) | -6.6% | -11.5% | 20.6µM* | 0.6% | -35.8% | -1.2%
O=C1/C(=C/c2cccc(O)c2)SC(=S)N1CC1CCCO1 (configuration not stated) | 5.3% | -8.9% | ? | -12.8% | · | ?
COc1ccc(NC(=O)C2CC(=O)N/C(=N/N=C/c3ccccc3)S2)cc1 (configuration not stated) | ? | 1.0% | ? | -4.9% | · | 0.4%
Cc1cc(C)nc(NC(=O)c2ccc3c(c2)OCO3)c1 | 14.5% | 17.2% | ? | 18.4% | 6.6% | 16.9µM*
Cc1ccccc1/C=C1\CCCc2ccccc2C1=O | ? | 0.891µM* | ? | 3.98µM* | 10µM* | 2.39µM*
COc1ccccc1-c1cnn2c(NC3CCCC3)cc(C)nc12 | ? | 2.82µM* | ? | ? | · | 1.9µM*
CN(CC(=O)Nc1ccccc1Cl)C(=O)c1ccc(COc2ccccc2)cc1 | -8.1% | 14.9% | 1.4% | 2.2% | · | ?
N#C/C(=C\Nc1ccc(Cl)cc1)S(=O)(=O)c1ccccn1 | 3.0% | -1.4% | -5.2% | -1.8% | · | -1.9%
CCN(c1cc(C)cc(C)c1)S(=O)(=O)c1nnc(NC(=O)c2cccc(F)c2)s1 | · | · | · | · | · | -4.1%
CCOc1cccc(C(=O)Nc2cccc(C(C)=O)c2)c1 | -0.1% | 21.7% | 26.6% | 6.3% | ? | ?
